DAGLB inhibitor: diacylglycerol lipase beta (human) inhibition; Q8NCG7; HEK293T DAGLB membrane lysate, EnzChek fluorogenic substrate; inhibition, % at 5.17 µM; 340,000 compounds, 0.059% hits; AID 504411; in the data active = inhibition above about 34%;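 note: 0% = enzyme with vehicle and 100% = wells lacking enzyme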
PAFAH1B3 FP inh: inhibitors of human PAFAH1B3; Q15102; recombinant PAFAH1B3, FP-rhodamine probe, fluorescence polarization; inhibition, % at 3.39 µM; 340,000 compounds, 0.28% hits;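 active = inhibition above the screen-wide average of all tested compounds plus 3 SD, cut at about 25% in these data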;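 note: 0% = enzyme with DMSO only and 100% = wells lacking PAFAH1B3 protein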
PAFAH1B2 FP inh: inhibitors of human PAFAH1B2 | P68402 | recombinant PAFAH1B2, FP-rhodamine activity probe, fluorescence polarization | inhibition, % at 3.39 µM | 340,000 compounds, 1.2% hits | AID 492953;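 active = inhibition above the mean of all tested compounds plus 3 SD, cut at about 24% in these data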;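 note: 0% = enzyme with DMSO and 100% = wells lacking PAFAH1B2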
Target sequence (P68402 whole entry, looked up): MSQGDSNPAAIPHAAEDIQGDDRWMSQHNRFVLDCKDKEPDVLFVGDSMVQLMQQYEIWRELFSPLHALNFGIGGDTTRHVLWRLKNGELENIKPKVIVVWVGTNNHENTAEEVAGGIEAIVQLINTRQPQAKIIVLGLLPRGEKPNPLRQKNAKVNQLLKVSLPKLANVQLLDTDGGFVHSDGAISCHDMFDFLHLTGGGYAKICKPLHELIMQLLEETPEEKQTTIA
HTRA1 inhibitor: HTRA1 (human) protease inhibition; Q92743; recombinant HTRA1, FP-rhodamine activity-based probe, fluorescence polarization; inhibition, % at 5.96 µM; 340,000 compounds, 0.5% hits; AID 504803; in the data active = inhibition above about 36%;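 note: 0% = enzyme with DMSO and 100% = wells lacking enzyme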
PAFAH2 FP inh: inhibitors of human PAFAH2; Q99487; recombinant PAFAH2, FP-rhodamine activity probe, fluorescence polarization; inhibition, % at 3.39 µM; 340,000 compounds, 0.99% hits; AID 492956;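 active = inhibition above the mean over all tested compounds plus 3 SD, cut at about 30% in these data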;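 note: inhibitors block probe labeling of enzyme so polarization drops; 0% = enzyme with DMSO and 100% = wells lacking PAFAH2 protein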
pPAFAH inh: inhibitors of human plasma PAF acetylhydrolase (pPAFAH). Q13093. recombinant pPAFAH, FP-rhodamine probe fluorescence polarization. inhibition, % at 3.39 µM. 330,000 compounds, 1.5% hits. AID 463082;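 active = inhibition above the mean inhibition across the screen plus 3 SD, cut at about 25% in these data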;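 note: inhibitors block binding of the rhodamine activity-based probe so polarization drops; 0% = enzyme with DMSO and 100% = wells lacking pPAFAH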
Target sequence (Q13093 whole entry, looked up): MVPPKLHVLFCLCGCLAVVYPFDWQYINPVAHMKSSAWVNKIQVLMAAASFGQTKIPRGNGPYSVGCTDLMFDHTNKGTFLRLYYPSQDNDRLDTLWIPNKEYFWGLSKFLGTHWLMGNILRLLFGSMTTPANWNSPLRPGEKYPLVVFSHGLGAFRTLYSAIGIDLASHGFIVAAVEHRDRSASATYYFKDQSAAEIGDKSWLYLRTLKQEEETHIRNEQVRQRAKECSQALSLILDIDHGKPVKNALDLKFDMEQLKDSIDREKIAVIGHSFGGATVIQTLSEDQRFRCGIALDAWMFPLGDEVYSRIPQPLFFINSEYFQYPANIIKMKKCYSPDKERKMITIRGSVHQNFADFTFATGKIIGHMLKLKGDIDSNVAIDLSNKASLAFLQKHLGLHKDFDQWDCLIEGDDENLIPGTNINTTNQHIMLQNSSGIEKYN
PAFAH2 FP conf: confirmation of human PAFAH2 inhibitors; shares compounds with PAFAH2 FP inh; recombinant PAFAH2, FP-rhodamine activity probe, fluorescence polarization; inhibition, % at 3.39 µM; 2,300 compounds, 65% hits; AID 493030;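 active = mean inhibition over three repeats above a set limit taken from the earlier primary screen, cut at about 30% in these data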;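 note: inhibitor blocks binding of rhodamine activity probe so polarization falls; 0% = enzyme with DMSO and 100% = wells lacking PAFAH2 protein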
PAFAH1B3 conf FP: confirmation of human PAFAH1B3 inhibitors; shares compounds with PAFAH1B3 FP inh; recombinant PAFAH1B3, FP-Rh activity-based probe, fluorescence polarization; inhibition, % at 3.39 µM; 390 compounds, 30% hits; AID 493032;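 active = average inhibition over triplicate runs above the hit cutoff set in the earlier primary screen, cut at about 25% in these data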;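 note: 0% = enzyme with DMSO and 100% = wells lacking PAFAH1B3 protein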
DAGLB confirm: DAGLB (human) inhibition, confirmation screen | HEK293T DAGLB membrane lysate, EnzChek fluorogenic substrate | shares compounds with DAGLB inhibitor | 190 compounds, 73% hits | AID 504445 | inhibition, % at 5.17 µM;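 active = mean inhibition over triplicate wells above a set limit taken from the primary lipase screen, cut at about 34% in these data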;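 note: 0% = DAGLB with DMSO and 100% = wells lacking DAGLB enzyme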
HTRA1 inh conf: confirmation of human HTRA1 inhibitors. recombinant HTRA1, FP-rhodamine activity-based probe, fluorescence polarization. 1,600 compounds, 66% hits. shares compounds with HTRA1 inhibitor. inhibition, % at 5.96 µM;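 active = mean inhibition over three repeats above a set limit taken from the earlier primary screen, cut at about 37% in these data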;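 note: 0% = HTRA1 with DMSO and 100% = wells lacking HTRA1; inhibitors block probe binding so polarization drops and inhibition rises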
Starred values were filed as active, the others as inactive; / = no result given. Shown are actives, neighbours in structure and some others; about 2.8% of the full set was active somewhere.

SMILES	DAGLB inhibitor	PAFAH1B3 FP inh	PAFAH1B2 FP inh	HTRA1 inhibitor	PAFAH2 FP inh	pPAFAH inh	others
COc1cc2c(cc1O)[C@@H]1Cc3ccc(OC)c(O)c3CN1CC2	-1	37*	8	6	6	0	PAFAH1B3 conf FP=11
C[N+](C)(C)CC(=O)Nc1ccc(Cl)cc1C(=O)c1ccccc1	0	12	2	3	3	-6
CN1CCc2cccc(Cl)c2CC1	4	0	-4	-4	-2	2
O=C(O)c1ccccc1-c1ccc(C=C2C(=O)N(c3ccccc3)C(=S)N(c3ccccc3)C2=O)o1	4	10	-2	-12	10	20
CCC(C)NC(=O)c1c(N)n(CCCOC)c2nc3ccccc3nc12 (configuration not stated)	-9	62*	18	-4	9	18	PAFAH1B3 conf FP=19
CC(C)Nc1ccc(Nc2ccccc2)cc1	9	7	5	69*	7	22	HTRA1 inh conf=53*
CCN(C(=O)COC(=O)c1cc(C)n(C2CC2)c1C)c1ccccc1	-8	1	5	-8	4	-8
O=C1NC(=O)N(C2CCCCC2)C(=O)C1C1c2ccccc2C(=O)N1Cc1ccccc1 (configuration not stated)	2	-5	17	8	45*	4	PAFAH2 FP conf=41*
NC(=O)Nc1ccc(C(=O)OCC(=O)Nc2ccc(Cl)cc2C(=O)c2ccccc2)cc1	1	-4	-1	-22	70*	3	PAFAH2 FP conf=52*
OC(c1ccncc1)(c1ccc(F)cc1)c1ccc(F)cc1	2	1	6	-4	0	4
CCN(CC)C(=O)c1ccc2c(c1)C1C=CCC1C(C(=O)O)N2 (configuration not stated)	1	40*	20	59*	40*	/	HTRA1 inh conf=55*
Cc1ccc(C(=O)c2cc(Br)ccc2N)cc1	-7	1	4	-18	2	3
O=c1[nH]c(=S)n(C2CC2)c(O)c1/C=N/Nc1cccc2ccccc12	14	2	4	41*	14	18	HTRA1 inh conf=22
CN1CCc2cc(O)cc3c2[C@H]1Cc1ccc(O)c(O)c1-3	-1	12	5	30	4	8
Oc1cccc2nc3ccccc3nc12	4	35*	2	67*	14	12	PAFAH1B3 conf FP=10;HTRA1 inh conf=60*
COc1ccc(C[C@@H]2c3cc(O)c(OC)cc3CCN2C)cc1O	-3	-2	3	1	-6	-5
NP(=O)(OCCCc1ccccc1)Oc1ccc(Cl)cc1 (configuration not stated)	35*	-1	95*	-4	12	2	DAGLB confirm=35*
O=C1NC(=O)C(C(CC(=O)c2ccccc2)c2ccccc2)C(=O)N1 (configuration not stated)	0	6	1	4	-4	0
CC12C=CC(=O)CC1CCC1C2CCC2(C)C(O)C(O)CC12 (configuration not stated)	1	2	4	-1	0	/
Cc1nc2ccccc2c(=O)n1/N=C/c1cc(Br)cc(Br)c1O	4	9	5	36*	5	9	HTRA1 inh conf=95*
CC12CCC(=O)C=C1CCC1C2CCC2(C)C(O)CCC12 (configuration not stated)	0	5	-2	-9	34*	0	PAFAH2 FP conf=-5
CC(=O)NC(Cc1ccc(N(CCCl)CCCl)cc1)C(=O)O (configuration not stated)	0	5	7	-2	4	-2
COc1ccc2c3c1OC1C(=O)CC[C@@]4(O)[C@@H](C2)N(C)CC[C@]314 (some centres not stated)	-3	-3	-6	0	0	-5
COc1cccc2c1C(=O)c1c(O)c3c(c(O)c1C2=O)CC(O)(C(C)=NO)CC3OC1CC(N)C(O)C(C)O1 (configuration not stated)	-12	30*	45*	56*	42*	/	HTRA1 inh conf=67*
Cc1cccc(N2C(=O)NC(=O)/C(=C\c3ccc4c(c3)CCCN4Cc3ccccc3)C2=O)c1	6	-19	0	-25	33*	11	PAFAH2 FP conf=37*
SMILES	DAGLB inhibitor	PAFAH1B3 FP inh	PAFAH1B2 FP inh	HTRA1 inhibitor	PAFAH2 FP inh	pPAFAH inh	others
CCN(CC)C(=O)c1ccc(NC(=O)Nc2ccccc2F)cc1	-1	5	9	-2	0	4
CC1CCN(C(=O)COC(=O)c2cn(C)c3ccccc23)CC1	-6	1	5	-3	-4	-3
CCCN1CCc2cc(O)cc3c2[C@H]1Cc1ccc(O)c(O)c1-3	2	12	4	62*	-7	23	HTRA1 inh conf=48*
COC(=O)C1=C(c2cccc(C#N)c2)C[C@@H]2CC[C@H]1N2C(=O)NCc1cccc2ccccc12	-3	4	2	-22	2	-3
CCc1ccc2c(CN3CC=C(c4ccccc4)CC3)cc(=O)oc2c1	-1	27*	2	-9	-3	2	PAFAH1B3 conf FP=6
Cn1c(N)c(C(=O)COC(=O)Cc2ccccc2)c(=O)n(C)c1=O	1	15	6	3	1	-1
Cc1cccc(N2C(=O)NC(=O)/C(=C\c3cc(C)n(-c4sc5c(c4C#N)CCCC5)c3C)C2=O)c1C	19	8	3	8	33*	9	PAFAH2 FP conf=22
O=c1cccc2n1CC1CC2CN(c2ncnc3c2cnn3-c2ccccc2)C1 (configuration not stated)	2	-6	3	-1	1	-1
O=C1c2ccccc2-c2cc3ccccc3cc21	-8	7	3	-24	-3	/
CC(=O)Nc1ccccc1C(=O)OCc1ccc(F)cc1	-4	11	6	3	0	-1
CCCCn1c(NS(=O)(=O)c2ccccc2)c(C(=O)OCC)c2nc3ccccc3nc21	-22	51*	24	12	14	18	PAFAH1B3 conf FP=5
CC(C(N)=O)N1CC(c2ccc(Cl)cc2)CC1=O (configuration not stated)	-1	-7	3	6	-2	2
COc1ccc(N2C(=O)NC(=O)/C(=C/c3ccc4c(c3)Cc3ccccc3-4)C2=O)cc1	/	/	/	/	/	14

From PubChem BioAssay
